Most compounds without a hit are left out; they make up all but 11% or so of the library.
USP30 inh – blocks human USP30 ubiquitin-rhodamine cleavage | AID 1645860 | inhibition, % at 25 µM | actives 5.3% (n = 47,000) | purified USP30, Ub-rhodamine cleavage fluorescence
Target sequence (Q70CQ3 whole entry, looked up): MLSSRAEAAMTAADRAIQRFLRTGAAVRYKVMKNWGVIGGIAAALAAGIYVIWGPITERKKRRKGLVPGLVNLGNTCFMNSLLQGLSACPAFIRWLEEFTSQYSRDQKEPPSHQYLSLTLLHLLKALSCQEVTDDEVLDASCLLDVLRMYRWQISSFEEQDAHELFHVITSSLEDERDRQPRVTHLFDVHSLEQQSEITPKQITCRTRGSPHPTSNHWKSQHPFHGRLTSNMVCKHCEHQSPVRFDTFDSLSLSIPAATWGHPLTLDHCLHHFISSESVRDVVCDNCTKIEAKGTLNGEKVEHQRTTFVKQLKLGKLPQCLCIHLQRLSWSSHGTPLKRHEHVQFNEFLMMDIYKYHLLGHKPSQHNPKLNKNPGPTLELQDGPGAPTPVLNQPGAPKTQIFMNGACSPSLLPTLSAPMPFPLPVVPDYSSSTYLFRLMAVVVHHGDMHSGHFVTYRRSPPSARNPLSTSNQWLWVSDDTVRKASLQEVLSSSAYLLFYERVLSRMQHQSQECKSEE
USP28 inh – blocks human USP28 ubiquitin-rhodamine cleavage. purified USP28, Ub-rhodamine cleavage fluorescence, 30 min. inhibition, % at 25 µM. actives 3% (n = 47,000)
USP17 block – human USP17-like deubiquitinase inhibition; AID 1645855; actives 6.5% (n = 47,000); purified USP17, Ub-rhodamine cleavage fluorescence, 3 h; inhibition, % at 50 µM
OTUD3 inh – blocks human OTUD3 ubiquitin-rhodamine cleavage. Q5T2D3. purified OTUD3, Ub-rhodamine fluorescence, 2 h. inhibition, % at 25 µM. actives 0.7% (n = 47,000). AID 1645858
* marks the source's active call; other numbers are inactive results; i = inactive; x = not tested or not shown. Cut-off read from the data, not from the text of the source: active = inhibition above about 30%; inactive = the rest.

SMILES | USP30 inh | USP28 inh | USP17 block | OTUD3 inh
CCOC(=O)c1c(-c2ccccc2Cl)csc1NC(=O)CNc1cccc(O)c1 | -39 | 39* | 32* | -4
Cc1cn(C)c(C2CN(C(=O)CCn3nnc4ccccc43)CCO2)n1 (configuration not stated) | -18 | -12 | 0 | -4
CC(NC(=O)Cc1cc(-c2ccc(F)cc2)on1)c1ccccc1 (configuration not stated) | 21 | 6 | 31* | 8
O=C(CN(Cc1ccc(Cl)cc1)S(=O)(=O)c1ccc(Cl)cc1)N1CCOCC1 | 63* | 16 | 21 | 16
O=C(NCc1ccc(F)cc1)c1ccc(-c2cccs2)cc1 | x | x | 59* | 0
Cc1ccc(CNC(=O)C2CCCN(S(=O)(=O)Cc3ccccc3Cl)C2)cc1 (configuration not stated) | 24 | 1 | 16 | 8
O=C(Nc1ccc(NC(=O)c2ccccc2O)cc1)Nc1ccc(OCc2ccccc2)cc1 | -479 | -115 | -19 | -60
Cc1cccc(CNC(=O)c2cc3occc3c(Nc3ccc(F)cc3)n2)c1 | 6 | 6 | 7 | 5
CCn1cc(-c2ccnc3cc(C(=O)N4CCC(F)(F)CC4)nn23)c(C)n1 | -13 | -9 | -23 | -6
Cc1ccc(F)cc1CN1CCC(c2nc(-c3cccnc3)no2)CC1 | -77 | -15 | -23 | -6
O=C(CSc1nnc(Cn2cnc3ccccc32)o1)Nc1ccc([N+](=O)[O-])cc1 | 25 | 12 | 63* | 11
CN1CC2(COc3ccccc31)CN(C(=O)C1CCOCC1)CCO2 (configuration not stated) | 17 | 3 | 12 | 10
Clc1ccc(CN=C(Nc2ccccc2)NC2CC2)c(Cl)c1 | 31* | 25 | 5 | 9
COc1ccc(CCNC(=O)[C@H](C)NC(=O)N2CCn3c2nc2ccccc23)cc1OC | 30* | 19 | 20 | 7
COc1ccccc1OCC(=O)NCc1ccc(-c2nc(C)ncc2-c2ccccn2)cc1 | -7 | -16 | -19 | -6
COc1cc(C2CCN(C(=O)NC3CCOCC3)CC2)on1 | 12 | 2 | 10 | 2
Cc1ccccc1Cc1nc(-c2ccc(=O)[nH]c2)no1 | -1 | 84* | 3 | 8
COc1ccc2c3c(c(=O)oc2c1O)CCCC3 | 19 | 16 | 9 | 7
Cc1ccc(S(=O)(=O)c2nnn3c2nc(N2CCN(c4cc(C)ccc4C)CC2)c2ccccc23)cc1 | 30* | 1 | 12 | 10
Cn1c2ccccc2c(=O)c2c(=O)n(Cc3ccco3)c(C3CCCCC3)nc21 | 21 | 7 | 8 | 8
COc1ccc(NC(=O)c2nc(C3CCC3)oc2C)cc1Cl | -2 | 10 | 3 | -1
CC(C)CNC(=O)c1cc(=O)[nH]c2ccc(S(=O)(=O)Nc3ccc(F)cc3)cc12 | 25 | 7 | 36* | 7
CC(=O)O[C@@H]1OC(=O)[C@](C)(C(C)=O)[C@@H]1C | 33* | 11 | 39* | 17
COc1ccc(C2CC(=O)c3cnc(NCC4CCCO4)nc3C2)cc1OC (configuration not stated) | 30* | 14 | 16 | 15
COc1ccc(NC(=O)c2ccccc2-c2nc(-c3ccc(Cl)cc3)no2)cc1OC | -17 | -18 | -18 | -8
SMILES | USP30 inh | USP28 inh | USP17 block | OTUD3 inh
CCN1CCn2c(-c3cnn(C)c3)cnc2C12CCN(C(=O)Cc1ccccc1)CC2 | 14 | 3 | -14 | 4
COc1ccc(CNC(=O)C2CCCN(C(=O)c3cc(-c4ccccn4)n[nH]3)C2)cc1 (configuration not stated) | -17 | -9 | -43 | -13
O=S(=O)(c1ccc(F)c(F)c1)N1CCCCC1c1nnc(-c2cccnc2)o1 (configuration not stated) | -9 | -13 | -3 | -10
COc1cc2c(=O)n(CCC(=O)NC3CCCC3)c(=O)n(CC(=O)Nc3cccc(Cl)c3)c2cc1OC | 24 | 18 | 42* | 24
O=c1oc2c3c(c(Cl)cc2c2c1CCCC2)OCN(CCc1ccc(F)cc1)C3 | 4 | 6 | 43* | 7
O=C(Nc1ccccc1)[C@H]1C[C@@H]2CN(C(=O)NCC3CCCCC3)C[C@H]1O2 | -3 | -8 | -8 | -4
CCc1ccc(C(=O)NCc2ccc(N3CCOCC3)nc2)cc1 | 19 | 19 | 27 | 18
O=C(NCCN1CCc2ccccc2C1)Nc1ccc(C(F)(F)F)cc1 | -4 | 46* | -5 | -3
O=C(Cc1cc(-c2ccccc2)on1)NCc1ccc(Cl)cc1 | 16 | 1 | 4 | 8
Cn1nc(C(=O)Nc2cccc(F)c2)c(=O)c2ccccc21 | 37* | 21 | 45* | 17
Cc1ccc(NC(=O)CCc2nnc3c(=O)n(-c4cc(C)cc(C)c4)ccn23)cc1 | 43* | 5 | 15 | 8
O=C(NCCc1nc2ccccc2n1CCCOc1ccccc1Cl)C1CCCCC1 | 79* | 24 | 83* | 33*
O=C(C1CCC1)N1CCC(c2nc3c(nnn3Cc3c(F)cccc3Cl)c(=O)[nH]2)CC1 | 6 | -8 | -5 | -10
COc1ccc2c(C(O)CN3CCN(c4ccc(F)cc4)CC3)c[nH]c2c1 (configuration not stated) | -40 | -9 | -20 | -14
CCOC(=O)c1ccc(NC(=O)C2CCCN(S(=O)(=O)N3CCCCCC3)C2)cc1 (configuration not stated) | 15 | -6 | 41* | 7
Cc1ccc(-c2cc3c(N4CCCC(C(=O)NCc5ccccc5)C4)nccn3n2)c(C)c1 (configuration not stated) | -135 | -57 | -2 | -26
COc1ccc(C(=O)OCc2cc(=O)oc3c(C)c(C)ccc23)c(OC)c1 | 2 | -2 | 0 | 4
COCCn1c(C)cc(C(=O)c2sc(-c3c(N)n(C)c(=O)n(C)c3=O)nc2-c2ccccc2)c1C | 27 | 23 | 35* | 21
Fc1cccc(-n2cc(-c3noc(-c4ccc[nH]4)n3)nn2)c1 | 77* | 46* | 43* | 21
O=C1OC[C@@H]2CCN(CC3CC3)C[C@H]2N1Cc1ccccc1 | 6 | -2 | 7 | 2
CO[C@H]1CC[C@H](O)c2c1oc1c3c4c(c(O)c1c2=O)-c1c(cc2c(Cl)c(C)n(N)c(=O)c2c1O)C[C@@H]4OCO3 | 1 | 59* | 62* | 44*
Cc1cc2nc(C)c(C/C=C/c3ccccc3)c(=O)n2[nH]1 | 35* | 10 | 22 | 11
COc1cn(CC(=O)NC2CCCC2)c(CN2CCCCC2)cc1=O | 3 | -3 | 0 | 0
Cc1cc(C(=O)N2CC(C(=O)NCCc3ccc(F)cc3)C2)no1 | 12 | 4 | 9 | 10
O=C(NCc1ccco1)C(=O)Nc1ccc(F)c(Cl)c1 | -11 | -12 | 35* | -9
SMILES | USP30 inh | USP28 inh | USP17 block | OTUD3 inh
O=C(Nc1ccccc1)C1CCN(c2cc(N3CCCC3)ncn2)CC1 | 19 | 3 | -17 | 5
O=S(=O)(c1ccc(F)cc1)N1CCCC1c1cccc(Nc2ccccn2)n1 (configuration not stated) | 0 | 6 | -1 | 5
O=C(Nc1ccc2c(c1)OCO2)C1CC(=O)N(c2ccc3c(c2)OCCO3)C1 (configuration not stated) | -12 | 2 | 15 | -15
CCOc1ccc(NC(=O)CNc2nc(Nc3ccc(OC)cc3)nc(Nc3ccc(OC)cc3)n2)cc1 | 69* | 20 | 58* | 14
COc1ccccc1CNC(=O)CS(=O)(=O)Cc1nc(-c2ccccc2F)oc1C | 16 | 15 | 58* | -23
COc1ccc(S(=O)(=O)c2nnn3c2nc(Nc2ccccc2)c2ccccc23)cc1 | -13 | -52 | -2 | -30

Screening data as filed in PubChem BioAssay.
